Laboratory results as given in PubChem BioAssay (NCI).
“And” between values parts separate entries of the source, which are not always exact repeats. Equal values may be shown once. Compounds without any hit were thinned out: in the full panel of roughly 83,000, 20% have a hit.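 Step 1: grow cells in 96-well plates. Step 2: add test compound at a single concentration. Step 3: incubate 48 h. Step 4: record percent growth.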 Values without a mark were called inactive. The source made the active and inactive calls. How the source made its calls: active means growth percent below 10; inactive means the rest.

Columns and labels:
Assay in all cases: NCI-60 one-dose screen, 48 h (100 = growth as untreated, 0 = no growth, -100 = all killed)
NCI-H23 lung = system: NCI-H23 lung
NCI-H322M lung = system: NCI-H322M lung
NCI-H460 lung = system: NCI-H460 lung
HOP-92 NSCLC = conditions: 10 µM unless noted
786-0 renal = system: 786-0 renal
COLO 205 colon = system: COLO 205 colon
DU-145 prostate = system: DU-145 prostate
K-562 leukemia = system: K-562 leukemia
MALME-3M melanoma = system: MALME-3M melanoma
MDA-MB-231 breast = system: MDA-MB-231 breast
RXF 393 renal = system: RXF 393 renal
SF-268 CNS = system: SF-268 CNS
SF-295 CNS = system: SF-295 CNS
SF-539 CNS = system: SF-539 CNS
UACC-257 melanoma = system: UACC-257 melanoma
NCI-H226 lung = conditions: 10 µM unless noted
HOP-62 NSCLC = conditions: 10 µM unless noted
NCI-H522 lung = conditions: 10 µM unless noted
A549/ATCC NSCLC = system: A549/ATCC NSCLC
M14 melanoma = system: M14 melanoma

O=c1ccn2c(n1)OC1CC2OC1COC(c1ccccc1)(c1ccccc1)c1ccccc1 (stereo not drawn)
growth (NCI-H23 lung; 10 µM): 116% | growth (NCI-H23 lung; 100 µM): 99.6% | growth (NCI-H322M lung; 10 µM): 106% | growth (NCI-H322M lung; 100 µM): 49.9% | growth (NCI-H460 lung; 10 µM): 106% | growth (NCI-H460 lung; 100 µM): 94.5% | growth (HOP-92 NSCLC): 72.4% [100 µM] | growth (786-0 renal; 10 µM): 113% | growth (786-0 renal; 100 µM): 86.1% | growth (COLO 205 colon; 10 µM): 112% | growth (COLO 205 colon; 100 µM): 115% | growth (DU-145 prostate; 10 µM): 115% | growth (DU-145 prostate; 100 µM): 99.1% | growth (K-562 leukemia; 10 µM): 102% | growth (K-562 leukemia; 100 µM): 50.4% | growth (MALME-3M melanoma; 10 µM): 119% | growth (MALME-3M melanoma; 100 µM): 95% | growth (MDA-MB-231 breast; 10 µM): 111% | growth (MDA-MB-231 breast; 100 µM): 82.1% | growth (RXF 393 renal; 10 µM): 107% | growth (RXF 393 renal; 100 µM): 75.8% | growth (SF-268 CNS; 10 µM): 119% | growth (SF-268 CNS; 100 µM): 76.3% | growth (SF-295 CNS; 10 µM): 118% | growth (SF-295 CNS; 100 µM): 67.1% | growth (SF-539 CNS; 10 µM): 110% | growth (SF-539 CNS; 100 µM): 48.8% | growth (UACC-257 melanoma; 10 µM unless noted): 93.8% [100 µM]

OC1CCCN(Cc2ccccc2)C1 (stereo not drawn)
growth (NCI-H23 lung; 10 µM unless noted): 103% | growth (NCI-H226 lung): 106% | growth (NCI-H322M lung; 10 µM unless noted): 113% | growth (HOP-62 NSCLC): 107% | growth (NCI-H460 lung; 10 µM unless noted): 107% | growth (HOP-92 NSCLC): 106% | growth (NCI-H522 lung): 101% | growth (A549/ATCC NSCLC; 10 µM unless noted): 85.4% | growth (786-0 renal; 10 µM unless noted): 115% | growth (COLO 205 colon; 10 µM unless noted): 102% | growth (DU-145 prostate; 10 µM unless noted): 121% | growth (K-562 leukemia; 10 µM unless noted): 111% | growth (MALME-3M melanoma; 10 µM unless noted): 104% | growth (MDA-MB-231 breast; 10 µM unless noted): 103% | growth (RXF 393 renal; 10 µM unless noted): 107% | growth (SF-268 CNS; 10 µM unless noted): 102% | growth (SF-295 CNS; 10 µM unless noted): 114% | growth (SF-539 CNS; 10 µM unless noted): 109% | growth (UACC-257 melanoma; 10 µM unless noted): 93.9%

OCCSc1ccc(Cl)cc1
growth (NCI-H23 lung; 10 µM unless noted): 112% and 102% | growth (NCI-H226 lung): 116% and 99.3% | growth (NCI-H322M lung; 10 µM unless noted): 114% and 96% | growth (HOP-62 NSCLC): 108% and 76.1% | growth (NCI-H460 lung; 10 µM unless noted): 108% and 107% | growth (HOP-92 NSCLC): 101% and 97.7% | growth (NCI-H522 lung): 101% and 76.5% | growth (A549/ATCC NSCLC; 10 µM unless noted): 104% and 97% | growth (786-0 renal; 10 µM unless noted): 108% and 95.7% | growth (COLO 205 colon; 10 µM unless noted): 117% and 104% | growth (DU-145 prostate; 10 µM unless noted): 125% and 107% | growth (K-562 leukemia; 10 µM unless noted): 112% and 136% | growth (MALME-3M melanoma; 10 µM unless noted): 117% and 83.8% | growth (MDA-MB-231 breast; 10 µM unless noted): 115% and 99.5% | growth (RXF 393 renal; 10 µM unless noted): 114% and 108% | growth (SF-268 CNS; 10 µM unless noted): 124% and 101% | growth (SF-295 CNS; 10 µM unless noted): 94.9% and 101% | growth (SF-539 CNS; 10 µM unless noted): 108% and 91.7% | growth (UACC-257 melanoma; 10 µM unless noted): 114% and 97.2% | growth (M14 melanoma; 10 µM unless noted): 107% and 94.2%

S=c1nc[nH]c2nc[nH]c12
growth (NCI-H23 lung; 10 µM): 31.9% | growth (NCI-H23 lung; 50 µM): 21.3% | growth (NCI-H226 lung): 46.3% | growth (NCI-H460 lung; 10 µM): 45.3% | growth (NCI-H460 lung; 50 µM): 26.9% | growth (HOP-92 NSCLC): 51% [50 µM] | growth (A549/ATCC NSCLC; 10 µM): 84.8% | growth (A549/ATCC NSCLC; 50 µM): 48.2% | growth (786-0 renal; 10 µM): 17.3% | growth (786-0 renal; 50 µM): 25.9% | growth (COLO 205 colon; 10 µM): 35.2% | growth (COLO 205 colon; 50 µM): 6.94% (active) | growth (DU-145 prostate; 10 µM): 44.3% | growth (DU-145 prostate; 50 µM): 25.3% | growth (K-562 leukemia; 10 µM unless noted): 11.9% [50 µM] | growth (MALME-3M melanoma; 10 µM): 50.1% | growth (MALME-3M melanoma; 50 µM): 17.4% | growth (MDA-MB-231 breast; 10 µM): 42.9% | growth (MDA-MB-231 breast; 50 µM): 40.2% | growth (RXF 393 renal; 10 µM): 62.8% | growth (RXF 393 renal; 50 µM): 59.7% | growth (SF-268 CNS; 10 µM): 39.2% | growth (SF-268 CNS; 50 µM): 24.7% | growth (SF-295 CNS; 10 µM): 11.4% | growth (SF-295 CNS; 50 µM): 18.1% | growth (SF-539 CNS; 10 µM): 31.2% | growth (SF-539 CNS; 50 µM): 14.4% | growth (UACC-257 melanoma; 10 µM): 44.2% | growth (UACC-257 melanoma; 50 µM): 29.7% | growth (M14 melanoma; 10 µM): 14.1% | growth (M14 melanoma; 50 µM): 15.6%

CCCC(=O)Oc1ccc(CC)cc1
growth (NCI-H23 lung; 10 µM unless noted): 96.5% | growth (NCI-H226 lung): 110% | growth (NCI-H322M lung; 10 µM unless noted): 106% | growth (HOP-62 NSCLC): 98.9% | growth (NCI-H460 lung; 10 µM unless noted): 105% | growth (HOP-92 NSCLC): 115% | growth (NCI-H522 lung): 93% | growth (A549/ATCC NSCLC; 10 µM unless noted): 101% | growth (786-0 renal; 10 µM unless noted): 99.7% | growth (COLO 205 colon; 10 µM unless noted): 104% | growth (DU-145 prostate; 10 µM unless noted): 109% | growth (K-562 leukemia; 10 µM unless noted): 96.7% | growth (MALME-3M melanoma; 10 µM unless noted): 104% | growth (MDA-MB-231 breast; 10 µM unless noted): 111% | growth (RXF 393 renal; 10 µM unless noted): 117% | growth (SF-268 CNS; 10 µM unless noted): 96.9% | growth (SF-295 CNS; 10 µM unless noted): 98.5% | growth (SF-539 CNS; 10 µM unless noted): 101% | growth (UACC-257 melanoma; 10 µM unless noted): 94.2% | growth (M14 melanoma; 10 µM unless noted): 99%
